The list is not random: actives were taken first. Their share in the collection is about 3.3%.
AmpC inh no detg: inhibitors of E. coli AmpC beta-lactamase without detergent; P00811; AmpC nitrocefin hydrolysis, absorbance 480 nm, 0.0001% Triton; Potency, µM (titrated, usually from 57.1 µM), without a hit: at the top dose activity change, negative = inhibition, hits mostly inhibitors; 330,000 tested, 0.52% active; AID 485341;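 further: plate controls were no compound for no effect and no enzyme for full effect; nearly all actives have a fitted effect of over 20% in size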
Target sequence (P00811 whole entry, looked up): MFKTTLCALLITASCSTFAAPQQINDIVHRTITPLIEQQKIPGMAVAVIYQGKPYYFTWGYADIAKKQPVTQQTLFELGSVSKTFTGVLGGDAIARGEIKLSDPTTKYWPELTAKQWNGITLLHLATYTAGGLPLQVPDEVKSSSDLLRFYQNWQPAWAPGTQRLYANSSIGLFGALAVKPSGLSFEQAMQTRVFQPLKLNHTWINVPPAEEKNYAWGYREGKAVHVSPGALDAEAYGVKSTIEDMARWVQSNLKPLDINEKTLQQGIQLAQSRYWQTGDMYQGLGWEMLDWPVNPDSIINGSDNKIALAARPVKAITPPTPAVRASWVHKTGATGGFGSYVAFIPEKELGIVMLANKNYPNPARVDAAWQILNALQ
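20 mM phosphate pH 7.0 + 0.01% (detergent screen) or 0.0001% Triton X-100; 5.3 nM AmpC reagent; cpd preinc 15 min RT; nitrocefin (800 uM stock) to start; A480 q20 s × 4 min; Activity was normalised to no-enzyme and no-compound control wells.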
AmpC detergent: inhibitors of E. coli AmpC beta-lactamase with detergent | P00811 | Potency, µM (highest dose often 114 µM), inactives show at the top dose activity change, negative = inhibition, most hits filed as inhibitors | AmpC hydrolysis of nitrocefin, absorbance 480 nm, 0.01% Triton | 370,000 tested, 0.041% active;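 further: 0% = no-compound wells and -100% = no-enzyme wells; nearly all actives have a fitted effect of over 25% in size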
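AmpC (5.3 nM in the dispensed reagent) in 20 mM phosphate pH 7.0 with 0.01% (detergent screen) or 0.0001% Triton X-100 was preincubated with compounds for 15 min at room temperature. Nitrocefin was then added from an 800 uM solution, and hydrolysis was followed at 480 nm.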
Sm TGR inh: S. mansoni TGR enzyme inhibition | AID 485364 | purified TGR, DTNB reduction, TNB absorbance 405 nm | Potency, µM (series often up to 114 µM), without a hit: at the top dose activity change, negative = inhibition, most hits filed as inhibitors | 360,000 tested, 3% active; further: nearly all actives have a fitted effect of over 60% in size
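Kinetic colorimetric format: TGR-catalysed, NADPH-driven DTNB reduction monitored via TNB absorbance. Enzyme dispensed at 20 nM; compound exposure 15 min at room temperature before reaction start.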
Starred values were filed as active, the others as inactive. The call rests on the fitted dose curve; in most records, active means well fitted curve in the direction sought with a large enough effect; inconclusive means small, poorly fitted or top-dose-only effect, or another doubt; inactive means no such curve, though single readings can be large; an effect the other way counts as inactive or inconclusive. Unless noted, on the % scale 0 is the no-effect control and ±100 the full control effect; potency means the concentration at half of the fitted maximal effect.

For Cc1cc(SCC(=O)c2ccc(O)c(O)c2)n2nc(C)c(-c3ccccc3)c2n1 the results were AmpC inh no detg 6.3µM*, AmpC detergent 4% and Sm TGR inh 0%.
`O=C(CCCc1c[nH]c2ccccc12)Nc1ncccc1O` gave AmpC inh no detg -10%, AmpC detergent inconclusive and Sm TGR inh 0%.
For O=C(OCC(=O)N1CCN(C(=O)c2ccco2)CC1)c1ccccc1NCCO the results were AmpC inh no detg 1%, AmpC detergent -8% and Sm TGR inh -30%.
For Cc1ccc(OCCn2c(NC(=O)c3ccco3)nc3ccccc32)cc1 the results were AmpC inh no detg 20µM*, AmpC detergent 9% and Sm TGR inh 7%.
`CCOc1ccc(OCC)c(C2C(C#N)=C(N)N(c3cccnc3)C3=C2C(=O)CC(C)(C)C3)c1` (stereo unspecified) gave AmpC inh no detg 94%, AmpC detergent -15% and Sm TGR inh 22µM*.
`CCn1cc(C(=O)NCc2ccccc2)c(=O)c2cc(S(=O)(=O)N3CCOCC3)ccc21` gave AmpC detergent 2% and Sm TGR inh -13%.
For Cc1ccc(-c2nc3sccn3c2Nc2ccccc2C)cc1 the results were AmpC detergent 2% and Sm TGR inh -15%.
Screening Cc1ccc(N2CC(C(=O)N3CCC(c4nc5ccccc5[nH]4)CC3)CC2=O)cc1C (stereo unspecified) returned AmpC inh no detg 56%, AmpC detergent -5% and Sm TGR inh -2%.
`NS(=O)(=O)c1ccc(NC(=O)c2ccc(S(=O)(=O)N3CCCCC3)cc2)cc1` gave AmpC inh no detg -26%.
Screening CCOC(=O)NC1(Nc2ccc(C)cc2)Oc2ccccc2O1 returned AmpC inh no detg -8%, AmpC detergent inconclusive and Sm TGR inh 40µM*.
C#CCOCCOCCOCCNc1nc(N2CCN(C(=O)CCCCCCCCCCNC(=O)[C@H](CCC(=O)O)n3cc(CCCCCN)nn3)CC2)nc(N2CCN(C(=O)CCCCCCCCCCNC(=O)[C@@H]([C@H](C)O)n3cc(C)nn3)CC2)n1 was read as AmpC inh no detg 182%, AmpC detergent -9% and Sm TGR inh -31%.
O=C(NC1CCC(O)CC1)c1ccc(-c2ccc(Cl)cc2)o1 (stereo unspecified) was read as AmpC inh no detg 30%, AmpC detergent -16% and Sm TGR inh -5%.
For O=C1N=C(N2CCN(c3ccccc3)CC2)S/C1=C/c1cccs1 the results were AmpC inh no detg -31%, AmpC detergent -3% and Sm TGR inh 0%.
`Cc1cc2oc(=O)cc(CSc3nc(N)cc(N)n3)c2cc1C(C)C` gave AmpC inh no detg 2.8µM*, AmpC detergent -6% and Sm TGR inh 1%.
For O=C(CC1(O)C(=O)Nc2ccccc21)c1ccccc1 (stereo unspecified) the results were AmpC inh no detg -18%, AmpC detergent inconclusive and Sm TGR inh -10%.
CCN1CCN(C(c2ccc(F)cc2)c2sc3nc(-c4ccco4)nn3c2O)CC1 (stereo unspecified) was read as AmpC detergent 7% and Sm TGR inh 5%.
For CCOC(=O)c1ccc(N(CC(=O)NCC2CCCO2)C(=O)CCC(=O)Nc2cc(C)on2)cc1 (stereo unspecified) the results were AmpC inh no detg 30%, AmpC detergent -11% and Sm TGR inh 3%.
Screening Cc1ccc(N2C(=O)CC(N(O)C3CC(=O)N(c4ccc(C)cc4)C3=O)C2=O)cc1 (stereo unspecified) returned AmpC inh no detg -15%, AmpC detergent 4% and Sm TGR inh 1%.
CC(=O)Oc1ccc(N2C(=O)C3C(C2=O)C2C=CC3C23CC3)cc1[N+](=O)[O-] (stereo unspecified) was read as AmpC inh no detg -12%, AmpC detergent 1% and Sm TGR inh 18µM*.
CCc1ccccc1NC(=O)CN1CCN(CC(=O)NCc2ccc(Cl)cc2)CC1 was read as AmpC inh no detg 172%, AmpC detergent -6% and Sm TGR inh -9%.
Screening Cc1nc2sc(C(c3ccccc3)N3CC(C)OC(C)C3)c(O)n2n1 (stereo unspecified) returned AmpC inh no detg 3%, AmpC detergent 0% and Sm TGR inh 5%.
Cc1nnc(NC(=O)CCCCCN2C(=O)C3C4C=CC(C4)C3C2=O)s1 (stereo unspecified) was read as AmpC inh no detg 6.3µM*, AmpC detergent inconclusive and Sm TGR inh 0%.
For CN(CCNC(=O)c1cc2c(=O)n(C)c3ccccc3c2n1C)Cc1ccccc1 the results were AmpC inh no detg 92%, AmpC detergent 5% and Sm TGR inh 28µM*.
Screening O=C(NCc1ccc(F)cc1)c1c(O)nc2ccccn2c1=O returned AmpC detergent 17% and Sm TGR inh 7%.
Cc1ccc(CNC(=O)CSc2ccsc2[N+](=O)[O-])cc1 was read as AmpC inh no detg -32%, AmpC detergent -5% and Sm TGR inh inconclusive.
